The full ranking holds about 81,000 sequences; the median of “one-hybrid fitness for binding parS DNA” is about -0.17, and the highest 2% start at about 0.51. Only a selection was taken, and the highest values are over-represented in it overall.
B1: Caulobacter ParB omega fusion; a variant is named by its letters at X, in order, B8GW30 (parent)
chain: MESVVVGEPGMSEGRRGLGRGLSALLGEVDAAPAQAPGEQLGGSREAPIEILQRNPDQPRRTFREEDLEDLSNSIREKGVLQPILVRPSPDTAGEYQIVAGERAWRAAQRAGLKTVPIMVRELDDLAVLEIGIIENVQRADLNVLEEALSYKVLMEKFERTQENIAQTIGKSXSHVANXMRLLXLPDEVQSYLVSGELTAXHARAIAAAADPVALAKQIIEGGLSVRETEALARKAPNLSAGKSKGGRPPRVKDTDTQALESDLSSVLGLDVSIDHRGSTGTLTITYATLEQLDDLCNRLTRGI

Variants of: B1
Test: one-hybrid fitness for binding parS DNA (scaled: cognate 1, non-cognate 0); higher = stronger binding
Conditions: with parS DNA site
Outline: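 Fitness here means the log change in variant-to-wild-type read ratio between plasmids sequenced before and after selection. That scale was set so cognate equals 1 and non-cognate equals 0. The selection was a bacterial one-hybrid screen of Caulobacter ParB libraries, four specificity codons randomised, in E. coli USO carrying a HIS3 reporter with the site 19 bp from the promoter, grown 48 hours at 37°C on M9-minus-histidine with 0.1 mM IPTG and 5 mM 3-AT.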

Variant	one-hybrid fitness for binding parS DNA
RNCD	≤ 0.2
RNRS	0.961
ELGN	≤ 0.2
PYSK	≤ 0.2
NITG	≤ 0.2
KRPK	≤ 0.2
EVIR	≤ 0.2
FSHN	≤ 0.2
RCFI	≤ 0.2
IRLE	≤ 0.2
PFDT	≤ 0.2
RSFA	0.558
RNFA	0.301
RWFA	0.298
RCFA	0.589
RPFA	≤ 0.2
RDFA	≤ 0.2
IFQR	≤ 0.2
PTLA	≤ 0.2
RHFF	≤ 0.2
RHAH	0.202
RHAD	≤ 0.2
RHFY	0.377
RHAG	0.969
RHFG	0.876

Variant	one-hybrid fitness for binding parS DNA
DYKT	≤ 0.2
SRQA	≤ 0.2
DEKR	≤ 0.2
SVMF	≤ 0.2
RCFT	0.955
RPFT	≤ 0.2
RSFN	0.383
RSFH	≤ 0.2
REFT	≤ 0.2
RSFT	0.751
WLLH	≤ 0.2
REVI	≤ 0.2
SAPY	≤ 0.2
RTWG	1.03
RRWG	0.906
RTWF	0.275
RLWQ	≤ 0.2
RMWG	0.991
RMWR	≤ 0.2
RTWQ	≤ 0.2
RRWK	≤ 0.2
RLWR	≤ 0.2
RMWY	0.497
RRWF	≤ 0.2
RLWG	0.995

Variant	one-hybrid fitness for binding parS DNA
CQNS	≤ 0.2
QVGP	≤ 0.2
QTRM	≤ 0.2
ARLQ	≤ 0.2
CHSG	≤ 0.2
RCML	0.201
PFAT	≤ 0.2
QRRC	≤ 0.2
SRTM	≤ 0.2
KSRC	≤ 0.2
RIWG	0.985
RKWF	0.219
RFWG	0.744
RKWG	0.952
RIWM	0.361
RHWQ	≤ 0.2
RHWM	≤ 0.2
RHWG	0.844
KFWG	≤ 0.2
RIWY	0.471
DFWG	≤ 0.2
RKWY	0.393
KKLC	≤ 0.2
FRWG	≤ 0.2
IIKT	≤ 0.2

Variant	one-hybrid fitness for binding parS DNA
IYPT	≤ 0.2
DRGE	≤ 0.2
FVTP	≤ 0.2
HMNE	≤ 0.2
PPQC	≤ 0.2
RERK	≤ 0.2
DGKG	≤ 0.2
IFLY	≤ 0.2
DNYC	≤ 0.2
ALFC	≤ 0.2
REWG	≤ 0.2
RCWG	1.02
RAWM	0.35
RPWG	≤ 0.2
RDWG	≤ 0.2
RAWK	≤ 0.2
RAWG	0.989
RSWF	≤ 0.2
RSWG	0.93
NGLR	≤ 0.2
NTER	≤ 0.2
REFQ	≤ 0.2
WDSN	≤ 0.2
